Measured values published in publication PMC10163288.
The list is a sample of the results. No count for the full screen is at hand.

B1: il2ra_site2_2erj_normal_mot_HHH_b1_08185_000000063_0001_41_55_H_._HHH_b1_04971_af2_0001_0000600015_0000001_0 (protein)
chain: SSSSSDSAEEALELAKEAYEKGDRSEVELILRYLELSLEDANDPRVEEAYELVEELLEELSSSSS
B2: il2ra_site2_3nfp_normal_mot_HHH_b1_01086_000000225_0001_20_36_H_._HHH_b2_03611_0001_0000300035_0000001_0 (protein)
chain: SSSSSEAEEELERLLRELEELLKRDPEEAHRLSARALNLAYEARDFEIFARLADISFALASSSSS
B3: il2ra_site1_3nfp_sap_16_mot_5dea99290cf7e133ebc5b763b21a7a39_0001_000000141_0001_34_49_H_._ems_3hC_617_0002_0001_0000300017_0000001_0_0001 (protein)
chain: NDKIAERLVRQAVEQNSPRILKKILEDLERVLGDPEEARERLRELLELVLGDPEEVERLLELAEE
B4: il2ra_site1_3nfp_sap_8_mot_93ec910cbd4ebb8dd092c1ac1e61ab37_0001_1_af2_000000101_0001_16_31_H_._22fa1065b69cf192845a0250a7ccff51_0001_1_0001_0000400021_0000001_ … (protein)
chain: SSSSDSVEWLQEMIERAFENNDRRQLRVLIKILEKAAEQFGDPEVEKLLEEAERLLEELNSSSSS
B5: il2ra_site1_3nfp_normal_mot_HHH_b2_04366_af2_000000103_0001_1_19_H_._d3e5e791db42274430e6ef9f54efc4f5_0001_af2_0001_0000100007_0000001_0_af2pred_0001_af2pred_sw … (protein)
chain: SAKEISELLREAARKDPEVSELLWEALRLFVKNEEEALRLLEELLKELGDPLVEEVLRLLEELAK
B6: il2ra_site1_1z92_sap_8_mot_a31c9f16200a66e5ad31ddff700483a3_0001_1_000000069_0001_19_32_H_._HHH_b1_03395_0001_0000300021_0000001_0_0001_af2pred_0001_af2pred_1 (protein)
chain: PEELAEEARELLENGNPEEARKVLEKLAKELGTEEAFKLDLERAERFTGNPEVALKALIAALARH
B7: il2ra_site2_2erj_normal_mot_HHH_b1_06697_000000025_0001_41_54_H_._HHH_b2_03722_0001_0000300007_0000001_0_af2pred_0001_1_af2pred_swapped (protein)
chain: SSSSSDKEEVEERVREILEEAEQVRDPREALKILEKADRLASENNNEEALELIHEVLQRLSSSSS
B8: il2ra_site2_3nfp_sap_15_mot_HHH_b1_07089_af2_000000257_0001_1_17_H_._51cc31007119fa75359d0ea3f4aa2c22_0001_1_0001_0000100009_0000001_0_0001 (protein)
chain: SSSSSAAEDSVHVLKRELEELGDRESIEELERLLEEIKEHNDPRLLLELYALLLRLYEESSSSSS
B9: il2ra_site1_1z92_sap_21_mot_35b94aac26684153dbcc4bf06a514b74_0001_1_000000068_0001_35_49_H_._HEEHE_2006_af2_0001_0000400023_0000001_0_0001_af2pred_0001_af2pred (protein)
chain: SSSSDEEEAAEEIVREVVEKLGLSEEDREALERDAEQSLRRGISERSVKQALEKAAKRERSSSSS
B10: il2ra_site1_1z92_sap_11_mot_HHH_b2_00249_af2_000000052_0001_39_52_H_._HHH_b2_00616_af2_0001_0000400013_0000001_1_0001_af2pred_0001_af2pred (protein)
chain: SSSSSEKRKEALELFEEANELFKRGNDEEAQELLRRALELAEEAGNRVLARAIEQALEDAESSSS
B11: il2ra_site2_2erj_sap_22_mot_HHH_b2_08130_000000073_0001_1_17_H_._HHH_b1_02674_0001_0000300003_0000001_0_0001 (protein)
chain: SSSSDVEELLEEIEELLRRGDREEAERLLHEAAELAFERNDFELFTEVVEVAHEIDRLRVSSSSS
B12: il2ra_site2_3nfp_normal_mot_HHH_b1_01086_000000225_0001_20_36_H_._HHH_b1_01202_0001_0000300006_0000001_0_af2pred_0001_af2pred_swapped (protein)
chain: SSSSDHERFALRAALLEIEVAIEAGDEKKVEKLIERLEILIKRLNDEEMEELLRKLKEELSSSSS
B13: il2ra_site2_3nfp_normal_mot_HHH_b1_00660_af2_000000090_0001_40_57_H_._HHH_b1_07775_af2_0001_0000100002_0000001_1 (protein)
chain: SSSSDEELEEEVEKLLEEAKKIEDKFEAFALVLRAREIAERLGDEELKQLVARVALEIYESSSSS
B14: il2ra_site1_3nfp_normal_mot_eb5a5eebac1e5153f932cc6c3f4b2787_0001_af2_000000065_0001_18_33_H_._31bff7180b20e3ed47766ceefd9934be_0001_af2_0001_0000200025_0000001 … (protein)
chain: DEEKELAELIAEAVEKNDPELLEEVVQELLKKLGDPKEASRLFEELLRKAGLSPEEIYLAMELVV
B15: il2ra_site2_2erj_normal_mot_HHH_b1_04373_af2_000000118_0001_18_33_H_._HHH_b1_02368_af2_0001_0000200015_0000001_0 (protein)
chain: SSSSDEELREEVEELLERAREAYEEGDLELVYELAVEAAHFAARNQDEELLELILEVVERLSSSS
B16: il2ra_site1_1z92_normal_mot_HHH_b1_03515_000000289_0001_1_19_H_._HHH_b2_07175_0001_0000100001_0000001_0 (protein)
chain: SSSSDRLERAAEIIVRVAVEANGLSEEQEKELEELARELVERGLDPLEIIKLLDRLAAELSSSSS
B17: il2ra_site2_2erj_sap_28_mot_HHH_b1_06697_000000025_0001_41_54_H_._HHH_b1_07674_0001_0001200015_0000001_1_0001 (protein)
chain: SSSSSDVKEAYEEIAELLARAAHIKDPEEVRKLLEEAERLAEENNDPFARKYVEFARRDFSSSSS
B18: il2ra_site1_1z92_normal_mot_HHH_b2_01902_af2_000000252_0001_25_40_H_._HHH_b1_06549_af2_0001_0000100014_0000001_0_af2pred_dldesign_0_af2pred (protein)
chain: SSSSSPLERAARQYVDAIKEIAGLSDEQYAELLAEAERLAAAGVPVRDIAKALDKRAAELLSSSS

target: il2ra, P01589; test: yeast display titration
Sequence (P01589 whole entry): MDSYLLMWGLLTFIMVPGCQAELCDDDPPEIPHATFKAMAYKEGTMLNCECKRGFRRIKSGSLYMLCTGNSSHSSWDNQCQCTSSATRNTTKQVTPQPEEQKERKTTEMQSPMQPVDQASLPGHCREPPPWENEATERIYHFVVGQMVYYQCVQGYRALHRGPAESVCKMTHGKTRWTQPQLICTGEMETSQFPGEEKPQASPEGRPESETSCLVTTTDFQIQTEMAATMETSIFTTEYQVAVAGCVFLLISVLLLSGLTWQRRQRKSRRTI

Apparent Kd, inactive:
B1 no binding seen, B2 no binding seen, B3 no binding seen, B4 no binding seen, B5 no binding seen, B6 no binding seen, B7 no binding seen, B8 no binding seen, B9 no binding seen, B10 no binding seen, B11 no binding seen, B12 no binding seen, B13 no binding seen, B14 no binding seen, B15 no binding seen, B16 no binding seen, B17 no binding seen, B18 no binding seen
